Drawing on the antibiotic and cytotoxicity screens of Wong et al. (2023), this text covers cytotoxicity call for 56 compounds.

The whole screen tested about 39,000 compounds, of which about 1,500 (3.8%) were called active. For the sample, actives were picked, then their nearest neighbours and some compounds at random.

The test system of the assay is HSkMC (human skeletal muscle cells). The assay is described as follows: cytotoxicity call (relative viability < 0.9). The note with it: 10 µM.
In the case of `O=C(NN=Cc1ccc([N+](=O)[O-])o1)c1cc([N+](=O)[O-])cc([N+](=O)[O-])c1O`, the cytotoxicity call is “inactive”.

Take `O=[N+]([O-])c1ccc(N(CCO)CCO)c2c1no[n+]2[O-]`: the cytotoxicity call is “active”. `Cc1cccc2[nH]c(CCN)nc12`: the cytotoxicity call is “inactive”.

`CC(C)c1ccc2[nH]c(=O)c(CCN)cc2c1`: the cytotoxicity call was “inactive”. For the compound `COc1ccc(OC)c(C(O)C(C)N)c1.Cl` (stereo unspecified), the cytotoxicity call is “inactive”. With `CC1(C)[C@@H](C=C(Br)Br)[C@@H]1C(=O)O[C@@H](C#N)c1cccc(Oc2ccccc2)c1`, the cytotoxicity call is “inactive”. Consider `COC(=O)[C@@H]1[C@@H](CO)[C@@H]2Cn3c(ccc(C4=CCCC4)c3=O)[C@H]1N2S(=O)(=O)c1cn(C)cn1`, for which the cytotoxicity call was “inactive”. Regarding `O=C(O)Cc1cccnc1C(=O)O`, the cytotoxicity call is “inactive”.

With `O=c1[nH]c2ccccc2n1C1CCN(Cc2ccc(-c3nc4cc5[nH]cnc5cc4nc3-c3ccccc3)cc2)CC1`, the cytotoxicity call was “active”. Take `CCCCCCCCCCCCCCCC[n+]1ccccc1.[Cl-]`: the cytotoxicity call is “active”. Regarding `C=CCC1(O)CCC2C3CCC4=CCCCC4C3CCC21C` (stereo unspecified), the cytotoxicity call is “active”. For `CC(C)(O)/C=C/C(=O)[C@](C)(O)[C@H]1[C@H](O)C[C@@]2(C)[C@H]3CC=C4[C@@H](CC(=O)C(=O)C4(C)C)[C@]3(C)C(=O)C[C@]12C`, the cytotoxicity call is “active”. For `Oc1ccccc1-c1ccccc1O`, the cytotoxicity call is “inactive”. In the case of `COC(=O)[C@H]1CNC(=O)C1`, the cytotoxicity call was “inactive”. Next, `COc1ccc(OC(=O)N(C)C[C@@H]2OCc3ccccc3-c3c(n(C)c4ccccc34)C(=O)N([C@H](C)CO)C[C@H]2C)cc1`: “active”. As to `CC(=O)OC1CC2C(C)(C)C(=O)C=CC2(C)C2CCC3(C)C(=CC(=O)OC3c3ccoc3)C12C` (stereo unspecified), the cytotoxicity call is “inactive”. In the case of `COCC(=O)N[C@@H]1[C@@H]2CNC[C@@H]21`, the cytotoxicity call is “inactive”. Next, `Cc1nc([N+](=O)[O-])c(N2CCNCC2)[nH]1`: “inactive”. Next, `CNCCc1ccc(O)c(O)c1`: “inactive”. For `CC(=O)OC1CC2(C)C(c3ccoc3)CC3OC32C2(C)C(=O)C(O)=C3C(C)(C)C(=O)C=CC3(C)C12` (stereo unspecified), the cytotoxicity call was “active”.

`CN(C)C(=O)Oc1ccc[n+](C)c1.[Br-]`: the cytotoxicity call was “inactive”. As for `N[C@@H](c1ccccc1)[C@H](O)c1ccccc1`, the cytotoxicity call was “inactive”.

As to `C[C@H](CO)N1C[C@H](C)[C@@H](CN(C)C(=O)Oc2cccc3ccccc23)OCc2cn(nn2)CCCC1=O`, the cytotoxicity call was “inactive”. In the case of `COc1ccc(OC(=O)N(C)C[C@H]2OCc3ccccc3-c3c(n(C)c4ccccc34)C(=O)N([C@@H](C)CO)C[C@H]2C)cc1` it was “inactive”; in that of `CN(C)C(=O)C(CCN1CCC(O)(c2ccc(Cl)cc2)CC1)(c1ccccc1)c1ccccc1.Cl`, “inactive”; in that of `COC(N)=O`, “inactive”. As to `NCCc1nccs1`, the cytotoxicity call was “inactive”. For the compound `CCCCC[C@H]1C(=O)O[C@H](C)[C@H](NC(=O)c2cccc(NC=O)c2O)C(=O)O[C@@H](C)[C@@H]1OC(=O)CC(C)C`, the cytotoxicity call is “inactive”.

With `COc1ccn(C)c(=O)c1C#N`, the cytotoxicity call is “inactive”. For the compound `O=c1cccc2n1CC1CNCC2C1` (stereo unspecified), the cytotoxicity call is “inactive”.

As to `COc1cccc2c1C(=O)c1c(O)c3c(c(O)c1C2=O)C[C@@](O)(C(=O)CO)C[C@@H]3O[C@H]1C[C@H](N2CCO[C@H](OC)C2)[C@H](O)[C@H](C)O1`, the cytotoxicity call was “active”.

As to `c1ccc(CN2CCNCC2)nc1`, the cytotoxicity call is “inactive”.

Take `CC[n+]1c(-c2ccccc2)c2cc(N)ccc2c2ccc(N)cc21.[Br-]`: the cytotoxicity call is “inactive”.

For the compound `Cc1ccc(OC(=O)N(C)C[C@@H]2OCc3ccccc3-c3c(n(C)c4ccccc34)C(=O)N([C@@H](C)CO)C[C@H]2C)cc1`, the cytotoxicity call was “inactive”. Regarding `COc1cc(C=O)cc(OC)c1OC`, the cytotoxicity call was “inactive”. `CCCCOC(=O)c1ccccc1C(=O)OCCCC`: the cytotoxicity call was “inactive”. For `CC(=O)OC1C2CCC3C(C)(O)C4CC(O)C(C)(C)C4(O)C(O)CC13CC2(C)O` (stereo unspecified), the cytotoxicity call was “inactive”. As to `O=C(NC(O)C(Cl)(Cl)Cl)NC(O)C(Cl)(Cl)Cl` (stereo unspecified), the cytotoxicity call is “inactive”.

For the compound `C[C@]12CC/C(=N\OCCN)C[C@@H]1C(=O)C[C@@H]1[C@@H]2CC[C@]2(C)C(=O)CC[C@@H]12`, the cytotoxicity call is “active”. As for `NCC1(c2c(F)cc(F)cc2F)CC1`, the cytotoxicity call is “inactive”.

With `O=C(Cc1ccccc1)c1ccccc1`, the cytotoxicity call is “inactive”. Turning to `O=C(O)C=CC(=O)O.c1ccc2nc(N3CCNCC3)ccc2c1`, the cytotoxicity call is “inactive”. On to `NCCc1ccc(S(N)(=O)=O)cc1`, for which the cytotoxicity call was “inactive”. Regarding `CO[C@H]1[C@@H](O)[C@@H](O[C@H]2CC[C@]3(C=O)[C@@H]4[C@@H](CC[C@]3(O)C2)[C@@]2(O)CC[C@H](C3=CC(=O)OC3)[C@@]2(C)C[C@H]4OC(C)=O)O[C@@H](C)[C@@H]1OC(C)=O`, the cytotoxicity call is “inactive”. On to `N#CN1CCCC1`, for which the cytotoxicity call was “inactive”. `CC(C)(C)OC(=O)N1C[C@H]2C[C@@H]1CN2`: the cytotoxicity call was “inactive”.

In the case of `Cc1nn[nH]n1`, the cytotoxicity call was “inactive”.

Turning to `COC(=O)[C@]1(Cc2ccccc2CN=[N+]=[N-])N=C(c2ccc(OCCCO)cc2)O[C@@H]1c1ccccc1CN=[N+]=[N-]`, the cytotoxicity call was “inactive”.

`Nc1c[n+](CCc2ccccc2)no1`: the cytotoxicity call was “inactive”. For the compound `CN1CC[C@]2(CCCO2)C1`, the cytotoxicity call is “inactive”. With `C=C1CC2C(CCC3(C)C(=O)CCC23)C2(C)C=CC(=O)C=C12` (stereo unspecified), the cytotoxicity call is “inactive”. Next, `NC(=O)c1cn([C@H]2O[C@@H](CO)[C@H](O)[C@@H]2O)c2ncnc(N)c12`: “active”; `CN(C)c1ccc(CCN)cc1`: “inactive”. For the compound `Cl.c1cncc(C2CCCCN2)c1` (stereo unspecified), the cytotoxicity call was “inactive”. As to `C=CCN1C[C@H]2CN(C(C)C)C[C@H]2C1=O`, the cytotoxicity call is “inactive”. As for `CC(=O)O[C@@]12CO[C@@H]1C[C@H](O)[C@@]1(C)C(=O)[C@H](O)C3=C(C)[C@@H](OC(=O)[C@H](O)[C@@H](NC(=O)c4ccccc4)c4ccccc4)C[C@](O)([C@@H](OC(=O)c4ccccc4)[C@H]21)C3(C)C`, the cytotoxicity call was “inactive”.
